Measurements reported in the supplement of paper PMC9492666.
Structures can show the parent of a compound that is named as a salt.

Legend:
HCC1937 = experiment: relative cell viability, compound alone, vs DMSO (fraction of DMSO control); higher = less growth inhibition; conditions: 72 h
MDA-MB-231 = experiment: as above; conditions: 72 h
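Also: viability read out with the CCK-8 kit in 96-well plates, screening a set of 303 compounds acting on lipid metabolism targets.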

**Q.** Which relative cell viability (HCC1937) does the source give for `O=C(O)c1cccc(N=Nc2c(O)[nH]c3ccc(S(=O)(=O)NCc4ccc(F)cc4)cc23)c1` here?
**A.** 0.885

**Q.** And the relative cell viability (MDA-MB-231)?
**A.** 0.938

**Q.** What does the source list for `O=C1c2cc(CO)cc(O)c2C(=O)c2c(O[C@@H]3O[C@H](CO)[C@@H](O)[C@H](O)[C@H]3O)cccc21` [Aloe-emodin-8-O-beta-D-glucopyranoside]?
**A.** relative cell viability (HCC1937): 0.544; relative cell viability (MDA-MB-231): 0.783

**Q.** For `O=C(c1ccc(NS(=O)(=O)c2cccc3cccnc23)cc1)N1CCN(CC2CC2)CC1` [Mitapivat], which relative cell viability (HCC1937) is on record?
**A.** 0.95

**Q.** And the relative cell viability (MDA-MB-231)?
**A.** 0.935

**Q.** Which relative cell viability (HCC1937) does the source give for `CC(C)C1=CC2=CC[C@@H]3[C@](C)(CCC[C@@]3(C)C(=O)O)[C@H]2CC1` [Abietic Acid] here?
**A.** 1.02

**Q.** What about the relative cell viability (MDA-MB-231) of the same compound?
**A.** 1.07

**Q.** How did the relative cell viability (HCC1937) turn out when `O=C(Nc1ccncc1)c1cc([N+](=O)[O-])ccc1Cl` was run?
**A.** 0.81

**Q.** And the relative cell viability (MDA-MB-231)?
**A.** 0.831

**Q.** For `O=C(O)CCn1c2c(c3ccccc31)C[C@H](NS(=O)(=O)c1ccc(F)cc1)CC2` [Ramatroban], which relative cell viability (HCC1937) is on record?
**A.** 0.711

**Q.** And the relative cell viability (MDA-MB-231)?
**A.** 0.841

**Q.** With `CC(C)=CCC[C@](C)(O[C@@H]1O[C@H](CO)[C@@H](O)[C@H](O)[C@H]1O)[C@H]1CC[C@]2(C)[C@@H]1[C@H](O)C[C@@H]1[C@@]3(C)CC[C@H](O[C@@H]4O[C@H](CO)[C@@H](O)[C@H](O)[C@H]4O[C@@H]4O[C@H](CO)[C@@H](O)[C@H](O)[C@H]4O)C(C)(C)[C@@H]3CC[C@]12C` [Ginsenoside Rd] as the compound, how does the relative cell viability (HCC1937) read?
**A.** 0.834

**Q.** And the relative cell viability (MDA-MB-231)?
**A.** 0.896

**Q.** How did the relative cell viability (HCC1937) turn out when `C=CCc1ccc(O)c(-c2cc(CC=C)ccc2O)c1` [Magnolol] was run?
**A.** 1

**Q.** And the relative cell viability (MDA-MB-231)?
**A.** 0.968

**Q.** Which relative cell viability (HCC1937) does the source give for `NC(=O)c1ncn([C@@H]2O[C@H](CO)[C@@H](O)[C@H]2O)c1N` [AICAR (Acadesine)] here?
**A.** 0.804

**Q.** And the relative cell viability (MDA-MB-231)?
**A.** 0.892

**Q.** Which relative cell viability (HCC1937) does the source give for `CN(C)c1cccc(-c2c3c(=O)n(-c4ccccc4Cl)[nH]c3cc(=O)n2C)c1` here?
**A.** 0.903

**Q.** And the relative cell viability (MDA-MB-231)?
**A.** 0.974

**Q.** How did the relative cell viability (HCC1937) turn out when `CC(C)n1c(/C=C/C(O)CC(O)CC(=O)O)c(-c2ccc(F)cc2)c2ccccc21` (stereo not drawn) [Fluvastatin sodium salt] was run?
**A.** 0.924

**Q.** What about the relative cell viability (MDA-MB-231) of the same compound?
**A.** 0.863

**Q.** With `CC(C)CCC[C@@H](C)[C@H]1CC[C@H]2[C@@H]3CCC4=CC(=NO)CC[C@]4(C)[C@H]3CC[C@]12C` [Olesoxime] as the compound, how does the relative cell viability (HCC1937) read?
**A.** 0.978

**Q.** And the relative cell viability (MDA-MB-231)?
**A.** 0.789

**Q.** Which relative cell viability (HCC1937) does the source give for `Cc1ccc(Oc2nc3cc(-c4ccc(-c5ccccc5)cc4)c(Cl)cc3[nH]2)cc1C(=O)O` here?
**A.** 0.95

**Q.** What about the relative cell viability (MDA-MB-231) of the same compound?
**A.** 0.92

**Q.** With `O=C(CCCCc1ccc2c(c1)OCO2)N1CCCCC1` as the compound, how does the relative cell viability (HCC1937) read?
**A.** 0.608

**Q.** And the relative cell viability (MDA-MB-231)?
**A.** 0.838

**Q.** Which results are given for `CN(C)C(=N)NC(=N)N` [Metformin hydrochloride]?
**A.** relative cell viability (HCC1937): 0.98; relative cell viability (MDA-MB-231): 0.95

**Q.** `CC1(N)CCN(c2cnc(-c3cccc(Cl)c3Cl)c(N)n2)CC1` [SHP099 hydrochloride] was tested. Which relative cell viability (HCC1937) did it give?
**A.** 0.768

**Q.** And the relative cell viability (MDA-MB-231)?
**A.** 1.02

**Q.** How did the relative cell viability (HCC1937) turn out when `COc1ccc([C@@H]2OC[C@H]3[C@@H]2CO[C@@H]3c2ccc(O[C@@H]3O[C@H](CO)[C@@H](O)[C@H](O)[C@H]3O)c(OC)c2)cc1OC` [Forsythin] was run?
**A.** 1.22

**Q.** What about the relative cell viability (MDA-MB-231) of the same compound?
**A.** 1.06

**Q.** With `O=c1ccc2cc(O)c(O)cc2o1` [Esculetin] as the compound, how does the relative cell viability (HCC1937) read?
**A.** 0.673

**Q.** What about the relative cell viability (MDA-MB-231) of the same compound?
**A.** 0.672

**Q.** `CC(C)[C@H](N=C(NS(=O)(=O)c1ccc(Cl)cc1)N1C[C@H](c2ccccc2)C(c2ccc(Cl)cc2)=N1)C(N)=O` was tested. Which relative cell viability (HCC1937) did it give?
**A.** 0.87

**Q.** And the relative cell viability (MDA-MB-231)?
**A.** 0.893

**Q.** Which relative cell viability (HCC1937) does the source give for `Nc1ccc(O)c(C(=O)O)c1` [Mesalamine] here?
**A.** 1.17

**Q.** What about the relative cell viability (MDA-MB-231) of the same compound?
**A.** 0.914

**Q.** `Cc1c(C(=O)Nc2ccc(CO)cc2)nnn1Cc1ccc(Cl)c(Cl)c1` was tested. Which relative cell viability (HCC1937) did it give?
**A.** 0.975

**Q.** And the relative cell viability (MDA-MB-231)?
**A.** 0.95

**Q.** For `Oc1ccc2c(c1)OCO2` [Sesamol], which relative cell viability (HCC1937) is on record?
**A.** 0.804

**Q.** And the relative cell viability (MDA-MB-231)?
**A.** 0.831

**Q.** Which results are given for `CC(C)(O)c1ccccc1CC[C@@H](SCC1(CC(=O)O)CC1)c1cccc(/C=C/c2ccc3ccc(Cl)cc3n2)c1` [Montelukast]?
**A.** relative cell viability (HCC1937): 0.789; relative cell viability (MDA-MB-231): 0.857

**Q.** For `O=C(O)c1ccnc(N2CC(O)(c3ccc(OCc4c(-c5c(Cl)cccc5Cl)noc4C4CC4)cc3Cl)C2)c1` [Cilofexor], which relative cell viability (HCC1937) is on record?
**A.** 0.661

**Q.** What about the relative cell viability (MDA-MB-231) of the same compound?
**A.** 0.885

**Q.** Which relative cell viability (HCC1937) does the source give for `COc1cc(N2CCN(C)CC2)ccc1Nc1ncc2c(n1)N(C1CCC1)C(=O)N(c1c(C)cccc1C)C2` here?
**A.** 0.817

**Q.** What about the relative cell viability (MDA-MB-231) of the same compound?
**A.** 0.767

**Q.** `N#Cc1c(O)c2c(-c3ccc(-c4ccccc4O)cc3)csc2[nH]c1=O` was tested. Which relative cell viability (HCC1937) did it give?
**A.** 0.719

**Q.** And the relative cell viability (MDA-MB-231)?
**A.** 0.907

**Q.** For `O=c1c(O[C@@H]2O[C@H](CO)[C@@H](O)[C@H](O)[C@H]2O)c(-c2ccc(O)cc2)oc2cc(O)cc(O)c12` [Astragalin], which relative cell viability (HCC1937) is on record?
**A.** 0.937

**Q.** What about the relative cell viability (MDA-MB-231) of the same compound?
**A.** 0.984

**Q.** How did the relative cell viability (HCC1937) turn out when `CCC(=O)O[C@]1(C(=O)SCF)[C@H](C)C[C@H]2[C@@H]3C[C@H](F)C4=CC(=O)C=C[C@]4(C)[C@@]3(F)[C@@H](O)C[C@@]21C` [Fluticasone propionate] was run?
**A.** 1.34

**Q.** What about the relative cell viability (MDA-MB-231) of the same compound?
**A.** 0.813

**Q.** `COc1cc(N(C)C)cc(CN(C)CCc2ccc([N+](=O)[O-])cc2)c1O` [CDC25 Phosphatase Inhibitor I] was tested. Which relative cell viability (HCC1937) did it give?
**A.** 0.966

**Q.** And the relative cell viability (MDA-MB-231)?
**A.** 0.976
